SMILES strings stand for the structures. Inconclusive results are not listed. Calls of active or inactive are those of the source. Calls follow the shape of the dose curve; as a rule, active = well fitted cell-killing curve with a large enough effect; inconclusive = small, poorly fitted or top-dose-only effect; inactive = flat fitted curve, though single readings scatter.

Phenylethanolamine N-methyltransferase (Homo sapiens), sequence (P11086 whole entry, looked up): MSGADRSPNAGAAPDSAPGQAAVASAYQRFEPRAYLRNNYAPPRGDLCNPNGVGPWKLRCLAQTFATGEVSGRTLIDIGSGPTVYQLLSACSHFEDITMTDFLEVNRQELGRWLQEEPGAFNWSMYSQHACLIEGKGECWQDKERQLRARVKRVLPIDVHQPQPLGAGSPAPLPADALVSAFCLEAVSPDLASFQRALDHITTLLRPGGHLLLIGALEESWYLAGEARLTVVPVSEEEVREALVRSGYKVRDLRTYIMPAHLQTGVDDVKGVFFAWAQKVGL

One assay deals with Nicotinamide N-methyltransferase (Homo sapiens) (UniProt P40261). As to the kind of experiment: Confirmatory Screen for Target Class Profiling of Small Molecule Inhibitors of Methyltransferases (AID 1745852). The conditions noted are these: MTase-Glo luminescence, SAH detection, recombinant enzyme; measured here: NNMT max response; stronger effect = lower value.
Nicotinamide N-methyltransferase (Homo sapiens), sequence (P40261 whole entry, looked up): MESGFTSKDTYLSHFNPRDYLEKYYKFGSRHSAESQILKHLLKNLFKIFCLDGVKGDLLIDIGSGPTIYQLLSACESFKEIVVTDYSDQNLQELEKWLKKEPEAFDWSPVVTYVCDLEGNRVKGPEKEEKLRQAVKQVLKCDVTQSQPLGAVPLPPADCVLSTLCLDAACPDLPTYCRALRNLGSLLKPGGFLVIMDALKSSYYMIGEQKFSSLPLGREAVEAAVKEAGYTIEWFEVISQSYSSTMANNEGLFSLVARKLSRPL
In the case of `O=C(O)CC1(O)C(=O)Nc2ccccc21` (stereo not given), the activity was determined as 4.18%.
On to `CCOc1ccc(-c2cc(NC(=O)c3c(F)cccc3F)c(C(=O)O)s2)cc1`, for which the activity was -5.18%.
Same read-out and setting: then `C/C(=C\CC/C(C)=C/CC[C@]1(C)CCc2cc(O)cc(C)c2O1)CC/C=C(\C)C(=O)O`, with -14.3%.
With `CC(=O)OC/C(=C/C(=O)O)CC[C@@H]1C(CO)=CC[C@@H]2C(C)(C)CCC[C@@]12C`, the activity is -8.71%.
`O=C(O)c1cccc(CN2C(=O)/C(=C(\c3ccccc3)c3ccc(Cl)cc3)c3ccccc32)c1`: the activity is -41.9%.
Same read-out and setting: then `C=C1CC/C=C(/CO)C(=O)C[C@@H]2[C@@H]1C[C@@]2(C)COC(C)=O`, with 0.048%; and `O=C(/C=C/c1ccccc1)OC[C@H]1O[C@@H](OC(=O)c2cc(O)c(O)c(O)c2)[C@H](O)[C@@H](O)[C@@H]1O`, with -4.41%.
Regarding `COc1c2c(c(C)c3c1C(=O)OC3)OC1(C)CC(O)C34OC(OC)(CC(O)C3(C)C1C2)OC4(C)C` (stereo not given), the activity is -8.14%.
For the compound `C=C[C@H]1[C@H](O[C@@H]2O[C@H](CO)[C@@H](O)[C@H](O)[C@H]2O)OC=C(C(=O)OC)[C@H]1CCO`, the activity was -12.2%.
For the compound `O=C(O)CCc1ccc(NCc2cccc3c2CCCN3CCOc2ccccc2)cc1F`, the activity was -32.3%.
Same read-out and setting: in the case of `CC1CCCCCCCc2cc(O)cc(O)c2C(=O)O1` (stereo not given) it was -60.9%.

The next assay has as its target Phenylethanolamine N-methyltransferase (Homo sapiens) (UniProt P11086). The description is as above. The conditions noted are these: MTase-Glo luminescence, SAH detection, recombinant enzyme; measured here: PNMT max response; stronger effect = lower value.
For `O=C(O)CC1(O)C(=O)Nc2ccccc21` (stereo not given), the activity was -0.0725%.
Still for that read-out and setting: then `CCOc1ccc(-c2cc(NC(=O)c3c(F)cccc3F)c(C(=O)O)s2)cc1`, with -2.03%; and `C/C(=C\CC/C(C)=C/CC[C@]1(C)CCc2cc(O)cc(C)c2O1)CC/C=C(\C)C(=O)O`, with -0.0782%.
As for `CC(=O)OC/C(=C/C(=O)O)CC[C@@H]1C(CO)=CC[C@@H]2C(C)(C)CCC[C@@]12C`, the activity was -5.03%.
On to `O=C(O)c1cccc(CN2C(=O)/C(=C(\c3ccccc3)c3ccc(Cl)cc3)c3ccccc32)c1`, for which the activity was -8.16%.
The same measure, in the same setting: then `C=C1CC/C=C(/CO)C(=O)C[C@@H]2[C@@H]1C[C@@]2(C)COC(C)=O`, with 1.6%.
Still for that read-out and setting: then `O=C(/C=C/c1ccccc1)OC[C@H]1O[C@@H](OC(=O)c2cc(O)c(O)c(O)c2)[C@H](O)[C@@H](O)[C@@H]1O`, with -0.813%; and `COc1c2c(c(C)c3c1C(=O)OC3)OC1(C)CC(O)C34OC(OC)(CC(O)C3(C)C1C2)OC4(C)C` (stereo not given), with -5.39%; and `C=C[C@H]1[C@H](O[C@@H]2O[C@H](CO)[C@@H](O)[C@H](O)[C@H]2O)OC=C(C(=O)OC)[C@H]1CCO`, with -3.1%.
Same read-out and setting: in the case of `O=C(O)CCc1ccc(NCc2cccc3c2CCCN3CCOc2ccccc2)cc1F` it was -5.97%; in that of `CC1CCCCCCCc2cc(O)cc(O)c2C(=O)O1` (stereo not given), -64.4%.

System in another assay: not listed separately
The assay is described as follows: NCATS anti-infectives library activity on HEK293 viability as a counter-qHTS vs the C. elegans viability qHTS (AID 1745854).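 Also: HEK293 cells exposed to compounds for 24 hr before the viability read; % is scaled to controls: 0 for no effect and ±100 for the full control effect.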 The conditions noted are these: HEK293 viability counter-screen; series mostly up to 41.8 µM. The method, boiled down:
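Compounds were acoustically plated (several concentrations, 1:5, final up to 41.7 uM), then 1500 HEK293 cells added per well and incubated 24 hr at 37C, 5% CO2. CellTiter-Glo was added and luminescence read after 10 min.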
On the technique in general: In qHTS, concentration-response curves come from the screen itself.
Consider `COC(=O)C1=CO[C@@H](O[C@@H]2O[C@H](CO)[C@@H](O)[C@H](O)[C@H]2O)[C@@H]2C(CO)=CC[C@H]12`, for which the outcome was “inactive”.
The same measure, in the same setting: then `Cc1noc2c1-c1ccccc1C(c1ccc(Cl)cc1)=N[C@H]2CC(N)=O`, with “inactive”; and `OCC1=C[C@@H](O)[C@@H]2C=CO[C@@H](O[C@@H]3O[C@H](CO)[C@@H](O)[C@H](O)[C@H]3O)[C@H]12`, with “inactive”.

The record behind these values is PubChem BioAssay (NCATS).
